Assay outcomes as filed in PubChem.
Compounds with a hit are over-represented: about 12% of the library has one in this group of screens.
Pf growth 48h: P. falciparum growth inhibition at 48 hours (one generation) | P. falciparum luciferase growth in erythrocytes, 48 h | Potency, µM (top dose mostly 28.7 µM), hits mostly inhibitors | 310,000 compounds, 5.9% hits | AID 504832
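Firefly luciferase activity from engineered P. falciparum reports growth; inhibitors lower the luminescent signal. Cultures contained 2% hematocrit erythrocytes at 0.1% final parasitemia.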
SARS PLP yeast: blocks SARS-CoV papain-like protease in a yeast assay; Potency, µM (titrated, usually from 32.9 µM), actives largely listed as activators; 330,000 compounds, 0.19% hits; S. cerevisiae expressing SARS-CoV PLpro, growth rescue; AID 485353; calls by dose curve; further: nearly all actives have a fitted effect of over 55% in size
Sm TGR block: blocks Schistosoma mansoni thioredoxin glutathione reductase; Q962Y6; 360,000 compounds, 3% hits; Potency, µM (titrated, usually from 114 µM), most hits filed as inhibitors; purified TGR, DTNB reduction, TNB absorbance 405 nm; further: nearly all actives have a fitted effect of over 60% in size
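Kinetic colorimetric format: TGR-catalysed, NADPH-driven DTNB reduction monitored via TNB absorbance. Enzyme dispensed at 20 nM; compound exposure 15 min at room temperature before reaction start.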
Pf growth 96h: P. falciparum growth inhibition at 96 hours | Potency, µM (highest dose often 28.7 µM), usual class: inhibitors | P. falciparum luciferase reporter growth, 96 h | 320,000 compounds, 6.9% hits
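Delayed-death screen, second-generation endpoint: infected erythrocytes, 2% hematocrit, 0.05% parasitemia final; 96 hours at 37 C, 5% CO2; luciferase detection reagent; luminescence decrease equals reduced growth.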
Hits are given with their value; n = inactive; u = inconclusive; x = no result shown. Unless noted, the call rests on the fitted dose curve; in most records, active means well fitted curve in the direction sought with a large enough effect; inconclusive means small, poorly fitted or top-dose-only effect, or another doubt; inactive means no such curve, though single readings can be large; an effect the other way counts as inactive or inconclusive.

SMILES	Pf growth 48h	SARS PLP yeast	Sm TGR block	Pf growth 96h
O=C1CS/C(=N/N=C2CCCC2)N1	n	n	n	3.3µM
CCC(=O)OC1(C(=O)CCl)[C@@H](C)C[C@H]2[C@@H]3CCC4=CC(=O)C=C[C@]4(C)[C@@]3(F)[C@@H](O)C[C@@]21C (stereo partly drawn)	2.33µM	x	n	5.22µM
COCCCNc1oc(/C=C/c2cc(OC)c(OC)c(OC)c2)nc1C#N	x	x	n	x
CCOc1ccc(CCNC(=O)CS(=O)Cc2nc(-c3ccc(OC)cc3)oc2C)cc1OCC (stereo not drawn)	n	u	n	n
CC(=O)c1cccc(NC(=O)N2CCCC2C(=O)Nc2ccccc2C)c1 (stereo not drawn)	n	n	n	u
CCc1cccc(C)c1NC(=S)N(Cc1cccnc1)Cc1ccco1	u	n	n	12µM
CC(/C=N/NC(=O)c1ccccn1)=C\c1ccco1	n	n	35µM	n
Cc1c(O)nc2ccccn2c1=O	n	n	n	n
CCN(CC)CCOC(c1ccccc1)c1ccc(C)cc1 (stereo not drawn)	u	n	n	u
Cc1ccc(/C=N/Nc2cc(C)nc(N3CCOCC3)n2)cc1	n	n	n	n
CSc1nnc2c(n1)OC(c1cccc(O)c1Cl)Nc1ccccc1-2 (stereo not drawn)	x	x	n	x
O=C(COC(=O)c1ccc([N+](=O)[O-])o1)NC1CCCc2ccccc21 (stereo not drawn)	x	n	x	x
COc1ccc(CCNC(N)=S)cc1OC	n	n	n	10.4µM
CC(C)c1ccc(NC(=S)NCc2ccc3c(c2)OCO3)cc1	n	n	n	n
O=S(=O)(c1ccc(F)cc1)c1nc(-c2ccco2)oc1Nc1ccccc1	n	n	n	u
CC(C)(C)N1C(=O)[C@H]2[C@@H](c3ccc(Br)cc3)N3C(=O)N(c4ccccc4)C(=O)[C@@]3(C)[C@H]2C1=O	u	n	n	13.1µM
C=C1CC[C@@]2(O)[C@H]3Cc4ccc(O)c5c4[C@@]2(CCN3CC2CC2)[C@H]1O5	n	n	n	n
Cc1ccc(NC(=O)C2CC(=O)N(Cc3ccccc3)C2)cc1S(=O)(=O)N1CCCCCC1 (stereo not drawn)	u	n	n	12µM
CCCNC(=O)c1ccc2c(=O)c(O)c(-c3ccc(F)cc3)[nH]c2c1	n	13µM	n	u
O=C(N/N=C/C=C/c1ccccc1)c1cccnc1	n	n	n	n
Cc1[nH]c2ccccc2c1C(=O)C(C)OC(=O)c1ccccc1NCCO (stereo not drawn)	u	n	n	u
Cc1onc(-c2ccccc2)c1NC(=O)Nc1ccc(OC(F)F)cc1	6.6µM	n	n	4.7µM
Cc1c(C(=O)Nc2ccc(F)cc2)oc2ccc(S(=O)(=O)N3CC(C)CC(C)C3)cc12 (stereo not drawn)	10µM	n	n	x
Cc1ccc(CN(Cc2ccco2)C(=O)COc2ccc(Cl)cc2)o1	x	x	n	x
CC(=O)c1ccc(-n2c(CCC(=O)O)ccc2-c2ccc(Cl)cc2)cc1	n	n	n	n
SMILES	Pf growth 48h	SARS PLP yeast	Sm TGR block	Pf growth 96h
CC1(C)OC(=O)N(c2ccccc2)C12C=Cc1c(ccc3ccccc13)O2 (stereo not drawn)	13.1µM	n	n	n
CCOC(=O)CNC(=S)N(Cc1cccs1)C1CCCCC1	n	n	n	7.4µM
CC1=C(C(=O)Nc2ccccc2)C(c2ccco2)n2ncnc2N1 (stereo not drawn)	n	n	n	n
CC(C)Cc1nnc(NC(=O)C2CCN(C(=O)c3ccc(F)cc3)CC2)s1	u	n	n	n
COc1ccc(CCN2CC(C(=O)NCCc3cn[nH]c3)CCC2=O)cc1 (stereo not drawn)	n	n	n	n
O=C(N/N=C\c1cc(Br)c(Br)o1)c1cncc(Br)c1	n	n	n	n
Cc1cccc2sc(NC(=O)c3ccc(OCC4CCCO4)cc3)nc12 (stereo not drawn)	u	n	x	n
CCN(CC)c1ccc(NC(=O)c2ccccc2Br)cc1S(=O)(=O)Nc1ccccc1OC	14.7µM	n	n	n
CCOC(=O)C(C#N)C(Cc1ccccc1)c1ccco1 (stereo not drawn)	n	n	45µM	n
CCCCN1Cc2c(nc3cc(-c4ccco4)[nH]n3c2=O)C1=O	n	n	20µM	n
COc1cc(NC(=O)CSCC(=O)Nc2cccc(C(F)(F)F)c2)c(Cl)cc1Cl	u	n	n	11.7µM
Cc1cc(C(=O)N/N=C/c2ccc([N+](=O)[O-])o2)c(C)o1	3.7µM	n	u	3.3µM
Cc1cccc(NC(=O)c2cc(S(=O)(=O)NCc3ccc4c(c3)OCO4)ccc2F)c1C	x	x	n	x
Cc1ccc(S(=O)(=O)N2CCc3cc(C(=O)N(C)Cc4ccccc4)ccc32)cc1	x	x	n	x
CC(=O)c1c(C)[nH]c(C(=O)C(C)Sc2nnc(NC3CC3)s2)c1C (stereo not drawn)	13.1µM	n	n	9.28µM
Cn1c(C(=O)OCC(=O)NCc2ccco2)cc2sccc21	n	n	50.1µM	u
CN(C(=O)CSc1nc2ccc(NC(=O)c3cccc(F)c3)cc2s1)c1ccccc1	x	x	n	x
C[C@@H]1CN(C(=O)c2nc3ccc(Cl)cn3c2CN[C@H]2CCCCNC2=O)C[C@H](C)O1	n	n	n	u
Cc1ccc(S(=O)(=O)Nc2cc(S(=O)(=O)N3CCOCC3)ccc2NCC2CCCO2)cc1 (stereo not drawn)	n	n	n	n
S=C(NCc1ccco1)Nc1cc(-c2ccccc2)[nH]n1	n	n	16µM	n
CCCOc1ccc(NC(=O)CC2C(=O)N(c3ccc(C)cc3)C(=O)N2C2CCCC2)cc1 (stereo not drawn)	x	x	n	x
CC(C)Cn1cc(NC(=O)N2CCN(c3ccccc3F)CC2)c2ccccc2c1=O	x	x	n	x
COc1ccc(OC)c(/C=C2\SC(=S)N(Cc3cccnc3)C2=O)c1	n	n	n	9.3µM
CCOc1ccc(OCC)c(NC(=O)C2CCCN(S(=O)(=O)c3cnc[nH]3)C2)c1 (stereo not drawn)	x	n	u	4.7µM
Cn1c(CCNC(=O)c2ccco2)nc2cc(NS(=O)(=O)c3ccc(Cl)cc3)ccc21	u	n	u	9.3µM
COc1ccc(C)cc1NC(=O)CCNS(=O)(=O)c1ccc2c(c1)CCC(=O)N2	n	n	n	n
CCc1ccccc1N(C(=O)c1snc(C(N)=O)c1N)C(C(=O)NCC1CCCO1)c1ccc(C)o1 (stereo not drawn)	u	n	n	9.28µM
COc1ccc(S(=O)(=O)N2CCN(c3ccccc3OC)CC2)cc1-c1noc(C)n1	x	x	n	x
CCCCNC(=S)N/N=C/c1cccc(OCC)c1O	u	n	n	1.5µM
Cc1nnc(NC(=O)c2nc(S(=O)(=O)Cc3ccccc3C)ncc2Cl)s1	n	n	25µM	n
